Only some compounds are listed: those with a hit (about 10% of all), similar ones and a draw of the others.
Pf growth 48h: P. falciparum growth inhibition at 48 hours (one generation) | AID 504832 | P. falciparum luciferase growth in erythrocytes, 48 h | Potency, µM (highest dose often 28.7 µM), actives largely listed as inhibitors | 5.9% of 310,000 active; active = well fitted inhibition curve with a large enough effect; inconclusive = small, poorly fitted or top-dose-only effect, or another doubt; inactive = no such curve, though single readings can be large or run the other way
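A one-generation exposure of luciferase-tagged malaria parasites in RPMI 1640/Albumax erythrocyte culture, 37 C and 5% CO2. Inhibition is inferred from decreased luminescence after adding detection reagent.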
SARS PLP yeast: inhibitors of SARS-CoV papain-like protease in yeast. S. cerevisiae expressing SARS-CoV PLpro, growth rescue. Potency, µM (series often up to 32.9 µM), actives largely listed as activators. 0.19% of 330,000 active; note: nearly all actives have a fitted effect of over 55% in size
NS1 function inh: blocks influenza NS1 protein function; Potency, µM (top dose mostly 46.1 µM); 0.4% of 270,000 active; AID 2326; note: actives are rising curves; nearly all actives have a fitted effect of over 50% in size
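Growth recovery, yeast-based: influenza A NS1 expressed in S. cerevisiae causes slow growth, and suppressors are detected by OD600. The parent strain without NS1 is used as positive control.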
Pf growth 96h: inhibits malaria parasite growth, 96 h; P. falciparum luciferase reporter growth, 96 h; AID 504834; Potency, µM (doses to about 28.7 µM), usual class: inhibitors; 6.9% of 320,000 active; active = well fitted inhibition curve with a large enough effect; inconclusive = small, poorly fitted or top-dose-only effect, or another doubt; inactive = no such curve, though single readings can be large or run the other way
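Infected RBCs, 2% Hct / 0.05% parasitemia final; luciferase-reporter P. falciparum; cpd 96 h, 37 C, 5% CO2; luciferase detection reagent; luminescence.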
Numbers stand for hits; n = inactive; u = inconclusive; x = no result given. Unless noted, calls come from the whole dose curve.

SMILES | Pf growth 48h | SARS PLP yeast | NS1 function inh | Pf growth 96h
CC(=O)Nc1cc([As](=O)(O)O)ccc1O | u | n | n | 10.7µM
Cc1ccc(NC(=O)NC2CC(=O)N(c3ccc4c(c3)OCCO4)C2)cc1F (stereo unspecified) | n | n | x | u
N#Cc1ccc(CNC(=O)N2CCOCC2)cc1 | x | x | n | x
CCOc1ccc(N(CC(=O)NCCc2ccccc2)C(=O)CCC(=O)Nc2cc(C)ccn2)cc1 | 4.65µM | n | n | n
Cc1cccc(NC(=O)c2cc(S(=O)(=O)N3CCCCC3)ccc2Cl)n1 | 9.28µM | n | x | u
COc1ccc(CCNC(=O)c2c([S-])n(-c3ccc(C)cc3)c3cccc[n+]23)cc1 | u | n | n | 10µM
O=C(Cn1nnc(-c2ccccc2)n1)N/N=C/c1cc([N+](=O)[O-])c(Cl)cc1Cl | n | u | n | n
NC(Cc1ccccc1)C(O)(c1ccccc1)c1ccccc1 (stereo unspecified) | u | n | n | u
COc1ccc(N(C(=O)c2snc(C(N)=O)c2N)C(C(=O)NCc2ccccc2)c2ccc(O)cc2)cc1OC (stereo unspecified) | u | n | n | n
Cc1ccc(NC2CCCN(C(=O)C3CCCC3)C2)cc1C (stereo unspecified) | n | n | n | 13µM
Cc1c(OCC(=O)NCc2ccncc2)ccc2c3c(c(=O)oc12)CCC3 | u | u | n | 13.1µM
COc1cccc(C(=O)NC(=S)Nc2ccccc2N2CCCC2)c1 | u | n | n | u
Cc1ccccc1OCC(=O)N=Nc1c(O)n(C)c2ccccc12 | n | n | n | n
C[C@@H](N)C1CCC(C(=O)Nc2ccncc2)CC1 (stereo partly specified) | x | x | n | x
COc1cc(C(=O)N(Cc2cc3cc(C)ccc3[nH]c2=O)CC2CCCO2)cc(OC)c1OC (stereo unspecified) | n | n | n | n
Cn1nc(C(=O)NCc2ccccc2)c2c1-c1ccccc1S(=O)(=O)C2 | n | n | n | n
NS(=O)(=O)c1ccc(Nc2ccc([N+](=O)[O-])c3nonc23)cc1 | u | n | n | 9.3µM
CC(Oc1ccccc1)C(=O)N1CCN(c2ccc(N3CCCCCC3)nn2)CC1 (stereo unspecified) | u | n | x | 10µM
O=c1[nH]c(SCCOc2cccc3ccccc23)nc2ccccc12 | n | n | x | 2.1µM
Cc1cccc(N=C2NN=C(c3ccccc3F)CS2)c1C | n | n | x | n
O=C(NCCS(=O)(=O)N1CCN(c2ccccc2F)CC1)c1cccc(Br)c1 | n | n | n | n
COc1ccccc1-n1c(CNc2ccc(F)cc2)nnc1SCC(=O)Nc1cc(C)on1 | 13µM | n | n | n
CCN1CCN(CC(=O)N2N=C(c3cccs3)CC2c2ccc(OC)c(OC)c2)C(=O)C1=O (stereo unspecified) | u | n | x | u
CCc1c(C)c2ccc(OCC(=O)N(C)C)c(C)c2oc1=O | n | n | n | u
COc1cc(/C=C2\C(=N)N3N=C(S(C)(=O)=O)SC3=NC2=O)ccc1OS(=O)(=O)c1ccccc1 | n | n | n | u
SMILES | Pf growth 48h | SARS PLP yeast | NS1 function inh | Pf growth 96h
CN(C(=O)COc1cccc(C#N)c1)C1CCS(=O)(=O)C1 (stereo unspecified) | n | n | x | n
OCCN1CCN(c2cc(-c3ccccc3)c3ccccc3n2)CC1 | u | n | n | 13.1µM
CC(C)NC(=O)c1ccc(N(Cc2ccc(Cl)cc2)S(C)(=O)=O)cc1 | n | n | n | 10µM
CCOC(=O)C1CCN(C(=O)CCc2c(C)nc3c(-c4ccc(F)cc4)c(C)nn3c2C)CC1 | x | n | n | 10µM
Cc1ccc2oc(C(=O)NCC(c3ccco3)N(C)C)c(C)c2c1 (stereo unspecified) | n | n | n | n
CCC1Oc2ccc(C)cc2N(CC(=O)NCCN2CCOCC2)C1=O (stereo unspecified) | n | n | n | n
Cc1occc1-c1nnc(SCC(=O)NC2CC2)n1C | n | n | n | u
CCSc1nc2nc(C)cc(C)n2n1 | n | n | n | 12µM
C=CCn1c(SCC(=O)O)nc2sc(CC)cc2c1=O | n | n | n | u
O=C(CSc1nnc(CNC(=O)c2cccs2)o1)Nc1ccc2c(c1)OCO2 | n | n | n | u
COc1cc(/C=C(\C#N)c2ccccn2)cc(OC)c1O | n | n | n | n
COC(=O)c1ccccc1NC(=S)NC(NC(=O)c1ccccc1[N+](=O)[O-])C(Cl)(Cl)Cl (stereo unspecified) | n | n | n | 7.4µM
O=C(CN1CCCC1)Nc1ccccc1Cl | x | n | n | n
Cc1ccc(-c2nn(-c3ccc(F)cc3)cc2C(=O)NCCCN2CCCC2=O)cc1 | u | n | x | u
CCN(CC)S(=O)(=O)c1ccc(NC(=O)c2ccccc2N(C)S(C)(=O)=O)cc1 | x | n | n | n
Cc1cc(Nc2ccccc2)nn1C(=O)c1ccc([N+](=O)[O-])cc1 | n | n | n | 9.3µM
CCN(CC)S(=O)(=O)c1ccc(=O)n(CC(=O)N2Cc3ccccc3CC2C(N)=O)c1 (stereo unspecified) | n | n | x | n
O=C(COc1ccc(Cl)cc1Cl)N(C1CCCCC1)C1CCS(=O)(=O)C1 (stereo unspecified) | u | n | x | 10µM
O=C(Nc1cccc(C2=NCCN2)c1)Nc1cccc(C2=NCCN2)c1 | 1.7µM | x | x | 1.2µM
O=C(Nc1ccccc1N1CCCC1)C1CCN(S(=O)(=O)c2cccc(C(F)(F)F)c2)CC1 | 11.7µM | n | x | 10.4µM
CCOC(=O)c1cccc(NC(=O)CSc2nnc(-c3ccoc3C)n2CC)c1 | n | n | n | 13µM
COc1ccc(CCNC(=O)C(=O)NCC2OCCCN2S(=O)(=O)c2cc(C)ccc2C)cc1 (stereo unspecified) | u | n | n | 13.1µM
Cc1ccc(NC(=O)c2cccc3c2C(=O)N(C2CCCCC2)C3)c(Cl)c1 | u | n | n | 4.7µM
CC(C)(C)NC(=O)C(c1ccncc1)N(C(=O)Cn1nnc(-c2cccs2)n1)C1CCCCC1 (stereo unspecified) | 9.28µM | n | n | n
COc1ccc(C2=C3C(=O)OCC3Cc3ncn(Cc4ccccc4)c32)cc1 (stereo unspecified) | n | n | x | u
O=C(CSc1cc(Cl)ccc1Cl)NCCN1C(=O)CSC1=O | x | n | x | x
C=C[C@@H](C)N(Cc1ccc(OC)cc1)S(=O)(=O)N(Cc1ccccc1)[C@H](C=C)C(C)C | 3.3µM | n | x | u
COc1ccccc1C(=O)Nc1ccc(S(=O)(=O)N2CCCCC2)cc1 | n | n | n | u

Compound activity: PubChem, National Center for Advancing Translational Sciences (NCATS)
